# Reference: PubChem BioAssay AID2172 (The Scripps Research Institute Molecular Screening Center, 2009)
# Some of the results follow. Unmarked numbers belong to inactive results. No rule for the calls is given here.
# Assay: compounds displacing fluorescent intercalator from DNA, dose response, counter-screen for HCV NS3 helicase inhibitor project, biochemical, fluorescence (AID 2172)
# Settings: fluorescent intercalator displacement from DNA
row,Structure (SMILES),IC50 [µM]
1,Cc1ccc(/C=C/C(=O)Nc2ccc([N+](=O)[O-])c(NC(=O)/C=C/c3ccc(C)o3)c2)o1,> 79.4
2,CC(Oc1ccccc1)C(=O)Nc1oc(-c2ccco2)c(-c2ccco2)c1C#N (centres undefined),> 79.4
3,Cc1cc(N2C(=O)C(O)=C(C(=O)c3ccc(C)o3)C2c2ccc(OCc3ccccc3)cc2)no1 (centres undefined),> 79.4
4,Cc1cc(O)c(C(=O)/C=C/c2c(F)c(F)c(F)c(F)c2F)c(=O)o1,> 79.4
